# From the supplement of paper PMC4022240
# ± gives the standard deviation.
# T1: HaloTag-ATRX ADD domain (163-292)
# T1 chain: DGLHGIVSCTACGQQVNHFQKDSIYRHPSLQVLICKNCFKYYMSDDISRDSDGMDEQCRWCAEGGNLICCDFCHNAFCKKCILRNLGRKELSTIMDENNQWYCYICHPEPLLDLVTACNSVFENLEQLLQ
# Experiments:
# Experiment in all cases: peptide microarray binding signal (635 nm), min-max normalized on array (fraction of array maximum); higher = stronger binding
# Conditions in all cases: peptide region: H3 20-32
# [1] = target: T1, HaloTag-ATRX ADD domain (163-292)
# Procedure, shortened: (§1)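 Within each library, mean intensities of triplicate spots were min-max scaled to give the binding signal. The spots were histone 13-mer peptide–cellulose conjugates on nitrocellulose with a Cy3 tracer, blocked overnight at 4°C. They were then probed for 1 h at 4°C using biotin-labelled HaloTag reader fusions (10 nM to 1 μM) with streptavidin-Alexa Fluor 647 or rabbit histone antibodies (1:10,000 to 1:2,000) with anti-rabbit Alexa 647, and scanned at 635 nm for signal and 532 nm for misprints on an Axon GenePix 4000B.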
# [2] = target: HaloTag-ING2 PHD (mouse Ing2 200-280)
# Procedure, shortened: as §1
# [3] = target: anti-H3K4me3 antibody ab8580
# Procedure, shortened: as §1
# [4] = target: anti-H3K9me3 antibody ab8898
# Procedure, shortened: as §1
# [5] = peptide modifications: H3K23me1 H3K27me2, binder concentration: 1:2,000 dilution
# [6] = peptide modifications: H3K23me1 H3K27me2, binder concentration: 1:10,000 dilution
# [7] = peptide modifications: H3K23ac, binder concentration: 1:2,000 dilution
# [8] = peptide modifications: H3K23ac, binder concentration: 1:10,000 dilution
# [9] = peptide modifications: H3K23ac H3K27me3, binder concentration: 1:2,000 dilution
# [10] = peptide modifications: H3K23ac H3K27me3, binder concentration: 1:10,000 dilution
# [11] = peptide modifications: H3K23me1, binder concentration: 1:2,000 dilution
# [12] = peptide modifications: H3K23me1, binder concentration: 1:10,000 dilution
# [13] = peptide modifications: H3K23me1 H3K27ac, binder concentration: 1:2,000 dilution
# [14] = peptide modifications: H3K23me1 H3K27ac, binder concentration: 1:10,000 dilution
# [15] = peptide modifications: H3K23me1 H3K27me3, binder concentration: 1:2,000 dilution
# [16] = peptide modifications: H3K23me1 H3K27me3, binder concentration: 1:10,000 dilution
# [17] = peptide modifications: H3K23ac H3K27me2, binder concentration: 1:2,000 dilution
# [18] = peptide modifications: H3K23ac H3K27me2, binder concentration: 1:10,000 dilution
# [19] = peptide modifications: H3K23ac H3K27ac, binder concentration: 1:2,000 dilution
# [20] = peptide modifications: H3K23ac H3K27ac, binder concentration: 1:10,000 dilution
# [21] = peptide modifications: H3K23ac H3K27me1, binder concentration: 1:2,000 dilution
# [22] = peptide modifications: H3K23ac H3K27me1, binder concentration: 1:10,000 dilution
# [23] = peptide modifications: H3K23me1 H3K27me1, binder concentration: 1:2,000 dilution
# [24] = peptide modifications: H3K23me1 H3K27me1, binder concentration: 1:10,000 dilution
binder,measurement,setting,value
LATKAARKSAPAT [H3 20-32 L A T Kme A A R Kme2 S A P A T],peptide microarray binding signal,"[1]; peptide modifications: H3K23me1 H3K27me2, binder concentration: 50 nM",0.00395 ± 5.6e-05
same,peptide microarray binding signal,"[1]; peptide modifications: H3K23me1 H3K27me2, binder concentration: 500 nM",0.002619 ± 2.1e-05
same,peptide microarray binding signal,"[2]; peptide modifications: H3K23me1 H3K27me2, binder concentration: 10 nM",0.00537 ± 9.5e-05
same,peptide microarray binding signal,"[2]; peptide modifications: H3K23me1 H3K27me2, binder concentration: 100 nM",0.00539 ± 7.3e-05
same,peptide microarray binding signal,[3]; [5],0.00217 ± 0.00021
same,peptide microarray binding signal,[3]; [6],0.00331 ± 4.7e-05
same,peptide microarray binding signal,[4]; [5],0.0018 ± 6.4e-05
same,peptide microarray binding signal,[4]; [6],0.00161 ± 3.1e-05
LATKAARKSAPAT [H3 20-32 L A T Kac A A R K S A P A T],peptide microarray binding signal,"[1]; peptide modifications: H3K23ac, binder concentration: 50 nM",0.00514 ± 8.6e-05
same,peptide microarray binding signal,"[1]; peptide modifications: H3K23ac, binder concentration: 500 nM",0.00843 ± 0.00057
same,peptide microarray binding signal,"[2]; peptide modifications: H3K23ac, binder concentration: 10 nM",0.0139 ± 0.0003
same,peptide microarray binding signal,"[2]; peptide modifications: H3K23ac, binder concentration: 100 nM",0.021 ± 0.00086
same,peptide microarray binding signal,[3]; [7],0.00479 ± 0.00097
same,peptide microarray binding signal,[3]; [8],0.00388 ± 0.00011
same,peptide microarray binding signal,[4]; [7],0.002703 ± 1.4e-05
same,peptide microarray binding signal,[4]; [8],0.00265 ± 8.4e-05
LATKAARKSAPAT [H3 20-32 L A T Kac A A R Kme3 S A P A T],peptide microarray binding signal,"[1]; peptide modifications: H3K23ac H3K27me3, binder concentration: 50 nM",0.006363 ± 3.7e-05
same,peptide microarray binding signal,"[1]; peptide modifications: H3K23ac H3K27me3, binder concentration: 500 nM",0.00867 ± 0.00016
same,peptide microarray binding signal,"[2]; peptide modifications: H3K23ac H3K27me3, binder concentration: 10 nM",0.0207 ± 0.00046
same,peptide microarray binding signal,"[2]; peptide modifications: H3K23ac H3K27me3, binder concentration: 100 nM",0.0281 ± 0.00085
same,peptide microarray binding signal,[3]; [9],0.0464 ± 0.0087
same,peptide microarray binding signal,[3]; [10],0.044 ± 0.0054
same,peptide microarray binding signal,[4]; [9],0.253 ± 0.019
same,peptide microarray binding signal,[4]; [10],0.122 ± 0.0084
LATKAARKSAPAT [H3 20-32 L A T Kme A A R K S A P A T],peptide microarray binding signal,"[1]; peptide modifications: H3K23me1, binder concentration: 50 nM",0.0042 ± 0.00011
same,peptide microarray binding signal,"[1]; peptide modifications: H3K23me1, binder concentration: 500 nM",0.00714 ± 0.00042
same,peptide microarray binding signal,"[2]; peptide modifications: H3K23me1, binder concentration: 10 nM",0.0107 ± 0.00011
same,peptide microarray binding signal,"[2]; peptide modifications: H3K23me1, binder concentration: 100 nM",0.0176 ± 0.00097
same,peptide microarray binding signal,[3]; [11],0.00564 ± 0.0011
same,peptide microarray binding signal,[3]; [12],0.0116 ± 0.0039
same,peptide microarray binding signal,[4]; [11],0.00267 ± 0.00032
same,peptide microarray binding signal,[4]; [12],0.00242 ± 0.00013
LATKAARKSAPAT [H3 20-32 L A T Kme A A R Kac S A P A T],peptide microarray binding signal,"[1]; peptide modifications: H3K23me1 H3K27ac, binder concentration: 50 nM",0.0232 ± 0.00051
same,peptide microarray binding signal,"[1]; peptide modifications: H3K23me1 H3K27ac, binder concentration: 500 nM",0.0506 ± 0.0021
same,peptide microarray binding signal,"[2]; peptide modifications: H3K23me1 H3K27ac, binder concentration: 10 nM",0.058 ± 0.0036
same,peptide microarray binding signal,"[2]; peptide modifications: H3K23me1 H3K27ac, binder concentration: 100 nM",0.0801 ± 0.006
same,peptide microarray binding signal,[3]; [13],0.0267 ± 0.0037
same,peptide microarray binding signal,[3]; [14],0.0268 ± 0.003
same,peptide microarray binding signal,[4]; [13],0.0161 ± 0.0018
same,peptide microarray binding signal,[4]; [14],0.0113 ± 0.0012
LATKAARKSAPAT [H3 20-32 L A T Kme A A R Kme3 S A P A T],peptide microarray binding signal,"[1]; peptide modifications: H3K23me1 H3K27me3, binder concentration: 50 nM",0.005266 ± 3.8e-05
same,peptide microarray binding signal,"[1]; peptide modifications: H3K23me1 H3K27me3, binder concentration: 500 nM",0.00848 ± 0.00016
same,peptide microarray binding signal,"[2]; peptide modifications: H3K23me1 H3K27me3, binder concentration: 10 nM",0.0135 ± 0.00027
same,peptide microarray binding signal,"[2]; peptide modifications: H3K23me1 H3K27me3, binder concentration: 100 nM",0.01991 ± 8.1e-05
same,peptide microarray binding signal,[3]; [15],0.0287 ± 0.0026
same,peptide microarray binding signal,[3]; [16],0.0313 ± 0.0019
same,peptide microarray binding signal,[4]; [15],0.078 ± 0.0011
same,peptide microarray binding signal,[4]; [16],0.0363 ± 0.0019
LATKAARKSAPAT [H3 20-32 L A T Kac A A R Kme2 S A P A T],peptide microarray binding signal,"[1]; peptide modifications: H3K23ac H3K27me2, binder concentration: 50 nM",0.00426 ± 0.0002
same,peptide microarray binding signal,"[1]; peptide modifications: H3K23ac H3K27me2, binder concentration: 500 nM",0.00929 ± 0.0011
same,peptide microarray binding signal,"[2]; peptide modifications: H3K23ac H3K27me2, binder concentration: 10 nM",0.0152 ± 0.0015
same,peptide microarray binding signal,"[2]; peptide modifications: H3K23ac H3K27me2, binder concentration: 100 nM",0.0206 ± 0.00053
same,peptide microarray binding signal,[3]; [17],0.00765 ± 0.0019
same,peptide microarray binding signal,[3]; [18],0.00719 ± 0.00029
same,peptide microarray binding signal,[4]; [17],0.00344 ± 0.001
same,peptide microarray binding signal,[4]; [18],0.00329 ± 0.00032
LATKAARKSAPAT [H3 20-32 L A T Kac A A R Kac S A P A T],peptide microarray binding signal,"[1]; peptide modifications: H3K23ac H3K27ac, binder concentration: 50 nM",0.0196 ± 0.0013
same,peptide microarray binding signal,"[1]; peptide modifications: H3K23ac H3K27ac, binder concentration: 500 nM",0.0397 ± 0.0034
same,peptide microarray binding signal,"[2]; peptide modifications: H3K23ac H3K27ac, binder concentration: 10 nM",0.0424 ± 0.0038
same,peptide microarray binding signal,"[2]; peptide modifications: H3K23ac H3K27ac, binder concentration: 100 nM",0.0536 ± 0.0026
same,peptide microarray binding signal,[3]; [19],0.0164 ± 0.0012
same,peptide microarray binding signal,[3]; [20],0.0172 ± 0.00041
same,peptide microarray binding signal,[4]; [19],0.016 ± 0.002
same,peptide microarray binding signal,[4]; [20],0.00848 ± 0.00094
LATKAARKSAPAT [H3 20-32 L A T Kac A A R Kme S A P A T],peptide microarray binding signal,"[1]; peptide modifications: H3K23ac H3K27me1, binder concentration: 50 nM",0.0068 ± 0.00024
same,peptide microarray binding signal,"[1]; peptide modifications: H3K23ac H3K27me1, binder concentration: 500 nM",0.0141 ± 0.0013
same,peptide microarray binding signal,"[2]; peptide modifications: H3K23ac H3K27me1, binder concentration: 10 nM",0.0291 ± 0.00095
same,peptide microarray binding signal,"[2]; peptide modifications: H3K23ac H3K27me1, binder concentration: 100 nM",0.0373 ± 0.0027
same,peptide microarray binding signal,[3]; [21],0.0154 ± 0.0014
same,peptide microarray binding signal,[3]; [22],0.0175 ± 0.003
same,peptide microarray binding signal,[4]; [21],0.00459 ± 0.00035
same,peptide microarray binding signal,[4]; [22],0.00513 ± 0.00045
LATKAARKSAPAT [H3 20-32 L A T Kme A A R Kme S A P A T],peptide microarray binding signal,"[1]; peptide modifications: H3K23me1 H3K27me1, binder concentration: 50 nM",0.00404 ± 0.00027
same,peptide microarray binding signal,"[1]; peptide modifications: H3K23me1 H3K27me1, binder concentration: 500 nM",0.00976 ± 0.00044
same,peptide microarray binding signal,"[2]; peptide modifications: H3K23me1 H3K27me1, binder concentration: 10 nM",0.015 ± 0.00066
same,peptide microarray binding signal,"[2]; peptide modifications: H3K23me1 H3K27me1, binder concentration: 100 nM",0.0215 ± 0.0021
same,peptide microarray binding signal,[3]; [23],0.0102 ± 0.0036
same,peptide microarray binding signal,[3]; [24],0.01 ± 0.00092
same,peptide microarray binding signal,[4]; [23],0.00488 ± 0.00067
same,peptide microarray binding signal,[4]; [24],0.0045 ± 0.00019
